Source: the supplement of paper PMC10811239

Tested on: LEGO organoid PT (PTEN-/-; TP53-/-)
Assay: bioluminescence (viable cell) signal fold change after vs before treatment, normalised to DMSO (ratio); higher = more tumour cell growth / less inhibition
Conditions: 10 µM; treatment time 6 days
Protocol: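 Luc2-labelled iPSC-derived glioblastoma-like organoids (LEGOs, genotypes PT = PTEN-/-;TP53-/-, PTCC = plus CDKN2A/B-/-, PTN = plus NF1-/-) were treated with 10 uM drug for 6 days (applied every other day) at 37 C. Bioluminescence imaging was done before treatment and 2 days after the last dose. BLI signals were normalised to the DMSO control on the same day and then to the pre-treatment signal (N=3).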

Compound | bioluminescence
CO/N=C(\C(=O)N[C@@H]1C(=O)N2C(C(=O)[O-])=C(CSc3nc(=O)c([O-])nn3C)CS[C@H]12)c1csc(N)n1.CO/N=C(\C(=O)N[C@@H]1C(=O)N2C(C(=O)[O-])=C(CSc3nc(=O)c([O-])nn3C)CS[C@H]12)c1csc(N)n1.O.O.O.O.O.O.O.[Na+].[Na+].[Na+].[Na+] [Ceftriaxone sodium] | 0.964
CS(=O)(=O)c1cccc(C[C@H](NC(=O)c2c(Cl)cc3c(c2Cl)CCN(C(=O)c2ccc4ccoc4c2)C3)C(=O)O)c1 [Lifitegrast] | 1.49
COc1ccccc1Oc1c(NS(=O)(=O)c2ccc(C(C)(C)C)cc2)nc(-c2ncccn2)nc1OCCO [Bosentan] | 0.81
Cl.N=C1CCCN1Cc1[nH]c(=O)[nH]c(=O)c1Cl [Tipiracil hydrochloride] | 0.741
Cc1ccccc1C(OCCN(C)C)c1ccccc1.Cl (stereo not given) [Orphenadrine hydrochloride] | 1.02
COc1cc2ncnc(Nc3ccc(F)c(Cl)c3)c2cc1NC(=O)/C=C/CN1CCCCC1 [Dacomitinib] | 0.37
CC1COc2c(N3CCN(C)CC3)c(F)cc3c(=O)c(C(=O)O)cn1c23 (stereo not given) [Ofloxacin] | 1.08
C[C@@H](O[C@H]1OCCN(Cc2nc(=O)[nH][nH]2)[C@H]1c1ccc(F)cc1)c1cc(C(F)(F)F)cc(C(F)(F)F)c1 [Aprepitant] | 0.86
COCCCC/C(=N\OCCN)c1ccc(C(F)(F)F)cc1.O=C(O)/C=C\C(=O)O [Fluvoxamine maleate] | 1.22
CCN(CC)CC#CCOC(=O)C(O)(c1ccccc1)C1CCCCC1 (stereo not given) [Oxybutynin] | 0.449
CCCCN1CCCCC1C(=O)Nc1c(C)cccc1C.Cl (stereo not given) [Bupivacaine hydrochloride] | 1.37
CS(=O)(=O)CCNCc1ccc(-c2ccc3ncnc(Nc4ccc(OCc5cccc(F)c5)c(Cl)c4)c3c2)o1 [Lapatinib] | 1.62
CS(=O)(=O)O.Cc1ccc(NC(=O)c2ccc(CN3CCN(C)CC3)cc2)cc1Nc1nccc(-c2cccnc2)n1 [Imatinib Mesylate] | 0.751
CC(C(=O)O)c1cccc(C(=O)c2ccccc2)c1 (stereo not given) [Ketoprofen] | 0.893
N[C@H](C(=O)O)[C@H](O)c1ccc(O)c(O)c1 [Droxidopa] | 1.08
C[C@]12C=CC(=O)C=C1CC[C@@H]1[C@@H]2[C@@H](O)C[C@@]2(C)[C@H]1CC[C@]2(O)C(=O)CO [Prednisolone] | 0.904
COc1ccc(CNc2nc(N3CCC[C@H]3CO)ncc2C(=O)NCc2ncccn2)cc1Cl [Avanafil] | 0.905
CCCCOc1ccc(C(=O)CCN2CCCCC2)cc1.Cl [Dyclonine hydrochloride] | 0.967
Cc1ccc(C(=O)c2cc(O)c(O)c([N+](=O)[O-])c2)cc1 [Tolcapone] | 1.1
Nc1[nH]c(=O)ncc1F [Fluorocytosine] | 2.51

Compound | bioluminescence
COc1cccc2c1C(=O)c1c(O)c3c(c(O)c1C2=O)C[C@@](O)(C(=O)CO)C[C@@H]3O[C@H]1C[C@H](N)[C@@H](O)[C@H](C)O1.Cl [Epirubicin hydrochloride] | 0
CC[C@]1(O)C[C@H]2C[N@](CCc3c([nH]c4ccccc34)[C@@](C(=O)OC)(c3cc4c(cc3OC)N(C=O)[C@H]3[C@@](O)(C(=O)OC)[C@H](OC(C)=O)[C@]5(CC)C=CCN6CC[C@]43[C@@H]65)C2)C1.O=S(=O)(O)O [Vincristine sulfate] | 0.224
Cc1cc(C)cc(OCC2CNC(=O)O2)c1 (stereo not given) [Metaxalone] | 1.24
Cl.CNCC\C=C1\c2ccccc2CCc2ccccc12 [Nortriptyline hydrochloride] | 0.795
NC(=O)c1ncn([C@@H]2O[C@H](CO)[C@@H](O)[C@H]2O)n1 [Ribavirin] | 0.826
C[C@@H]1C[C@H]2[C@@H]3CCC4=CC(=O)C=C[C@]4(C)[C@@]3(F)[C@@H](O)C[C@]2(C)[C@@]1(O)C(=O)CO [Dexamethasone] | 0.763
FC(F)(F)c1ccc(CNc2ccc(Cc3c[nH]c4ncc(Cl)cc34)cn2)cn1 [Pexidartinib] | 0.7
CN(C)CCCN1c2ccccc2CCc2ccccc21.Cl [Imipramine hydrochloride] | 0.921
COc1cc2c(Nc3ccc(Br)cc3F)ncnc2cc1OCC1CCN(C)CC1 [Vandetanib] | 1.32
CC[C@H](C)C(=O)O[C@H]1C[C@@H](C)C=C2C=C[C@H](C)[C@H](CC[C@@H]3C[C@@H](O)CC(=O)O3)[C@H]21 [Lovastatin] | 1.33
CC(=O)c1c(C)c2cnc(Nc3ccc(N4CCNCC4)cn3)nc2n(C2CCCC2)c1=O.O=S(=O)(O)CCO [Palbociclib Isethionate] | 3.4
CN(C)CC(c1ccc(O)cc1)C1(O)CCCCC1 (stereo not given) [Desvenlafaxine] | 1.01
CN[C@H]1CC[C@@H](c2ccc(Cl)c(Cl)c2)c2ccccc21.Cl [Sertraline hydrochloride] | 0.66
Cl.N=C(N)NC(=O)Cc1c(Cl)cccc1Cl [Guanfacine hydrochloride] | 1.1
CN1[C@@H]2CCC[C@H]1C[C@@H](NC(=O)c1nn(C)c3ccccc13)C2.Cl [Granisetron hydrochloride] | 0.715
Cl.Nc1c2c(nc3ccccc13)CCCC2.O [Tacrine hydrochloride hydrate] | 0.719
CC(C)(S)[C@@H](N)C(=O)O [d-penicillamin] | 0.964
CC(CN(C)C)CN1c2ccccc2CCc2ccccc21.O=C(O)/C=C\C(=O)O (stereo not given) [Trimipramine maleate] | 0.503
CN=C(NC#N)NCCSCc1nc[nH]c1C [Cimetidine] | 1.14
N#Cc1ccc2[nH]cc(CCCCN3CCN(c4ccc5oc(C(N)=O)cc5c4)CC3)c2c1 [Vilazodone] | 0.812
